Screens: PubChem, National Center for Advancing Translational Sciences (NCATS)
Hits are enriched below; roughly 3.8% of the tested compounds scored in any of these assays.
HT1080-NT tox – kills 2HG-producing HT-1080-NT fibrosarcoma cells. Potency, µM (highest dose often 46.1 µM), inactives show at the highest dose activity, negative = less viability, most hits filed as cytotoxic. AID 686970. HT-1080-NT fibrosarcoma viability, CellTiter-Glo ATP luminescence, 48 h. 1.6% of 360,000 active;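 note: NT is the 2HG producing partner of a matched IDH1 knockdown line; 0% = DMSO-treated cells and -100% = media-only wells without cells; nearly all actives have a fitted effect of over 55% in size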
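A 48-hour cytotoxicity screen used HT-1080-NT cells plated 2 hours before compound delivery. ATP-based CellTiter-Glo luminescence measured viability, normalized to DMSO and no-cell controls.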
HT1080 IDH1KD tx – toxicity to HT-1080 IDH1 knockdown cells (counter line). HT-1080 IDH1 knockdown viability, ATP luminescence, 48 h. Potency, µM (titrated, usually from 46.1 µM), for the others: top-dose activity, negative = toxicity, actives largely listed as cytotoxic. 2% of 360,000 active;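 note: 0% = DMSO wells and -100% = cell-free medium wells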
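HT-1080-IDH1KD cells (IDH1 knocked down), 750/well in RPMI with 5% FBS, treated with compound 48 h at 37 degrees C. Viability by CellTiter-Glo luminescence, normalised to DMSO and no-cell wells; concentration-response curves classed.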
S2 tox – viability counter-screen for ATXN expression inhibitors. S2 cells (HEK-293 line with an ATXN2-luciferase reporter) viability, CellTiter-Fluor protease fluorescence, 24 h. Potency, µM (titrated, usually from 56.7 µM), actives largely listed as cytotoxic. 0.49% of 400,000 active; note: nearly all actives have a fitted effect of over 40% in size
HepG2 viability – counter-screen for TGF-b inhibitors: cytotoxicity in HepG2 cells; HepG2 CAGA-GFP viability, ATP luminescence, 18 h; Potency, µM (series often up to 46.1 µM), for inactives: at the highest dose activity change, negative = cytotoxicity, most hits filed as cytotoxic; 0.76% of 410,000 active
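CellTiter-Glo luminescence gave cytotoxicity after 18 hours at 37 degrees C. The cells were HepG2 CAGA-GFP in 1% FBS DMEM, stimulated with 500 pg/mL TGF-beta after compound addition. %Activity was normalised to no-cell wells (complete cell-killing) and DMSO (no toxicity), and curves were fitted and classified.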
ATXN2 expr inh – inhibitors of ATXN2 expression | HEK-293 ATXN2-luciferase reporter, luminescence, 24 h | Potency, µM (titrated, usually from 57 µM), without a hit: at the highest dose activity change, negative = inhibition, usual class: inhibitors | 0.72% of 360,000 active | AID 1745845; note: % is set by controls: 0 for no effect and ±100 for the full control effect; nearly all actives have a fitted effect of over 55% in size
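qHTS (up to 57 uM final) was run with 24 h compound exposure of reporter cells at 37 °C. Each well was multiplexed: SteadyGlo luminescence measured ATXN2-luciferase expression after a fluorogenic Gly-Phe-AFC viability readout (25 uM final).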
TGFb inhibitor – blocks TGF-b signaling; Potency, µM (titrated, usually from 46.1 µM), for the others: at the highest dose activity, negative = inhibition, actives largely listed as inhibitors; 1.2% of 410,000 active; HepG2 CAGA-GFP TGF-b/SMAD3 reporter, GFP fluorescence, 18 h; TGF-beta stimulated, 500 pg/mL final; note: % is set by controls: 0 for no effect and ±100 for the full control effect; nearly all actives have a fitted effect of over 65% in size
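GFP signal (ex488/em500-530) from TGF-beta-stimulated HEPG2 CAGA-GFP cells, 500 pg/mL final, 18 h at 37 degrees C in DMEM plus 1% FBS, normalized to unstimulated and DMSO-stimulated controls.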
* = called active by the depositor; i = inactive; ? = inconclusive; . = no result shown; [ ] = remark or other dose. Calls come from the whole dose curve; as a rule, active = well fitted curve in the direction sought with a large enough effect; inconclusive = small, poorly fitted or top-dose-only effect, or another doubt; inactive = no such curve, though single readings can be large; an effect the other way counts as inactive or inconclusive. Potency is the fitted concentration of half-maximal effect.

SMILES	HT1080-NT tox	HT1080 IDH1KD tx	S2 tox	HepG2 viability	ATXN2 expr inh	TGFb inhibitor
O=C(C=Cc1cccnc1)NCCCCC1CCN(C(=O)c2ccccc2)CC1	.	.	.	.	4%	.
CC(C)OCCCNC(=O)C(=O)Nc1c2c(nn1-c1ccccc1)CS(=O)(=O)C2	.	.	i	-1%	7%	-30%
O=c1oc2ccccc2cc1-c1cn2ccccc2n1	26µM*	23µM*	i	-43%	?	9%
COc1ccc(OC)c(CCNC(=O)CS(=O)(=O)Cc2nc(-c3cccc(Cl)c3)oc2C)c1	.	.	?	-42%	?	16µM*
COc1ccc2nc(Cl)cc(Cl)c2c1	24%	19%	i	-48%	5%	-4%
CCOC(=O)c1ccc(NC(=O)NC2=NCCS2)cc1	2.6µM*	2.3µM*	i	-18%	.	-7%
COc1ccc(C2c3c(-c4c(C)cc(C)cc4O)n[nH]c3C(=O)N2Cc2ccco2)cc1 (configuration not stated)	.	.	18µM*	-105%	?	?
O=C(Cn1c(=O)n(CCc2ccccc2)c(=O)c2cccnc21)Nc1ccc(F)cc1	.	.	i	-1%	0%	?
OC(c1ccc(F)cc1)c1ncc(-c2ccc(Oc3ccccc3)cc2)[nH]1 (configuration not stated)	?	?	?	16µM*	-15%	?
O=C(/C=C/c1ccc(Cl)c([N+](=O)[O-])c1)Nc1ccc(N2CCCC2)c(Cl)c1	?	13µM*	?	-23%	-30%	0%
O=C(c1ccc(CSc2nc3ccncc3n2Cc2ccccc2F)cc1)N1CCCCCC1	.	.	i	-13%	-14%	?
COc1ccc(-c2nc(CNC(=O)NC3CCCCC3)c(C)o2)c(OC)c1	.	.	i	2%	9%	-7%
CCOc1ccccc1NC(=O)Cn1c(=O)n(CCC(=O)NCc2ccc3c(c2)OCO3)c(=O)c2ccccc21	.	.	.	0%	.	-5%
CC(C)c1ccc(CNc2nc(NCC3CC3)nc3ccsc23)cc1	23µM*	18µM*	.	14µM*	?	?
O=C(Nc1ccccc1C(=O)N/N=C/c1ccncc1)c1ccccc1	21µM*	9.2µM*	i	5µM*	34%	4%
CCOC(=O)c1sc(NNC(=O)c2ccc(C)cc2)nc1C	-10%	-23%	i	-54%	1%	0%
Cc1ccc(/C=C/C(=O)c2cc(Br)ccc2OC(=O)c2ccco2)cc1	?	?	i	11µM*	-4%	-14%
CC1C/C(=C/c2ccncc2)C(=O)/C(=C/c2ccncc2)C1 (configuration not stated)	?	3.7µM*	?	5.6µM*	.	5.6µM*
C[C@]12CC[C@@H]3c4ccc(O)cc4CC[C@H]3[C@H]1C[C@@H](O)[C@H]2O	.	.	.	.	10%	.
CCNc1nc(NCC)n2c(SCC(=O)Nc3cccc(Cl)c3)nnc2n1	-2%	1%	i	3%	-16%	3%
C[C@H]1O[C@@H](O[C@H]2[C@@H](O)C[C@H](O[C@H]3[C@@H](O)C[C@H](O[C@H]4CC[C@@]5(C)[C@H](CC[C@@H]6[C@@H]5C[C@@H](O)[C@]5(C)[C@@H](C7=CC(=O)OC7)CC[C@]65O)C4)O[C@@H]3C)O[C@@H]2C)C[C@H](O)[C@@H]1O	0.23µM*	0.037µM*	?	-56%	0.32µM*	?
Cc1ccc(Cn2nc(C)c(NC(=O)c3cc(-c4ccc5c(c4)OCO5)on3)c2C)cc1	8.9µM*	?	?	11µM*	?	-21%
CCOc1ccc(OCC(=O)Nc2cccc(S(=O)(=O)NC3=NCCC3)c2)cc1	-13%	-23%	i	-2%	-16%	-8%
Cc1ccc(S(=O)(=O)NCC(=O)N(CC(=O)NCc2ccco2)Cc2ccccc2)cc1	19%	11%	i	16µM*	-4%	2%
NC(=O)c1nc(Nc2ccccc2)sc1NC(=O)c1ccccc1Br	.	.	.	-63%	.	8%
SMILES	HT1080-NT tox	HT1080 IDH1KD tx	S2 tox	HepG2 viability	ATXN2 expr inh	TGFb inhibitor
Cc1ncc2c(c1CNS(=O)(=O)c1cccs1)CCN(C(=O)/C=C/c1ccc(F)cc1F)C2	.	.	i	.	.	.
CCCCc1c(-c2ccccc2OC)ncn1CCc1cccc(Cl)c1	18µM*	?	.	.	0%	.
Cc1ccnn1CC(=O)N/N=C/c1ccc([N+](=O)[O-])s1	?	-21%	i	-122%	?	11µM*
OCCN1CCN(Cc2cc(Cl)c3cccnc3c2O)CC1	5µM*	3.2µM*	i	-26%	22µM*	?
O=C(CCl)c1ccc2c(c1)CCN2C(=O)C1CCCCC1	23µM*	?	?	-25%	8%[11.3 µM]	?
CCOc1ccc(NC(=O)COc2ccc(S(=O)(=O)NC3CCCCC3)cc2)cc1	.	.	i	-6%	-6%	-25%
CC(NC(=O)CCCn1c(=O)c2cccn2c2cccnc21)c1ccccc1 (configuration not stated)	.	.	.	-21%	.	-20%
COCc1c(C(=O)N2CCCCCC2)cnn1-c1nccc(-c2cccs2)n1	.	.	i	.	.	.
CCc1ccc2c(Cl)c(C(=O)N/N=C/c3c[nH]c4ccccc34)sc2c1	?	2%[9.24 µM]	i	-3%	3%	?
Cn1c(N)c(C(=O)COC(=O)c2ccc([N+](=O)[O-])o2)c(=O)n(C)c1=O	?	-29%	i	-43%	-17%	13µM*
Nc1nc(Cl)nc(N(c2ccccc2)c2ccccc2)n1	-1%	-5%	i	2%	-8%	-7%
COc1cc(=O)n2c(c1C(=O)NC(C)c1ccco1)CCN(C(=O)c1ccnc(Cl)c1)CC2 (configuration not stated)	.	.	i	.	.	.
CCc1nn(CC(=O)N2CCN(c3cccc(C)c3C)CC2)c(=O)c2cc3occc3n12	.	.	i	-15%	-2%	-8%
COc1ccc(-c2cc3c(=O)n(CC(=O)Nc4cc(C)ccc4C)ccn3n2)cc1	.	.	?	-1%	10%	-5%
CCCCOc1ncnc2c1[nH]c1ccc(C)cc12	?	4.6µM*	i	-20%	3%	0%
CC(C)(C)OC[C@H](NC(=O)c1[nH]cnc1C(=O)Nc1ccccc1F)C(=O)OC(C)(C)C	?	?	.	20µM*	?	?
CCCCCCOC(=O)NC(=N)c1ccc(NCc2nc3cc(C(=O)N(CCC(=O)OCC)c4ccccn4)ccc3n2C)cc1	.	.	32µM*	.	32µM*	.
